According to PubChem BioAssay AID1159580 (chemical genetic matrix, 2015):
“And” between values parts separate entries of the source, which are not always exact repeats. Equal values may be shown once. The campaign covered roughly 5,500 compounds. About 2,000 (36%) were called active. Another 18% or so got no clear call; they are omitted. Rule as the data show it: active = normalized growth mostly below about 0.91 (no sharp cut-off); inconclusive = no clear call, values can overlap the other calls; inactive = mostly above about 0.92. This is one part of the list.

Assay: chemical genetic growth profiling, strain panel (AID 1159580);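 also: tested at 20 µM; growth read once vehicle control cultures reached saturation at 30 °C; 1 = growth at the plate median or of vehicle wells; lower values mean less growth of the strain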
Conditions: S. cerevisiae deletion strains, growth OD

Measured: normalized growth

O=C(/C=C/c1ccc(O)cc1)c1ccc(O)cc1O
inactive: locus YAL013W, strain DEP1, hits give low values 0.996 and 0.982 | locus YAL021C, strain ccr4, hits give low values 0.981 | locus YAL026C, strain drs2, hits give low values 1.02 | locus YAL030W, strain snc1, hits give low values 1.01 | locus YAL040C, strain CLN3, hits give low values 0.986 | locus YBL061C, strain skt5, hits give low values 1 | locus YBR009C, strain hhf1, hits give low values 0.999 | locus YBR021W, strain FUR4, hits give low values 1.04 | locus YBR023C, strain chs3, hits give low values 0.997 | locus YBR171W, strain sec66, hits give low values 1.01 | locus YBR229C, strain ROT2, hits give low values 0.987 | locus YBR231C, strain swc5, hits give low values 0.979 | locus YBR279W, strain paf1, hits give low values 0.99 | locus YCL011C, strain gbp2, hits give low values 0.995 | locus YCL016C, strain dcc1, hits give low values 0.991 | locus YCL029C, strain bik1, hits give low values 0.945 | locus YCL061C, strain MRC1 (second series), hits give low values 1.01 | locus YCL069W, strain vba3, hits give low values 1.01 | locus YCR088W, strain abp1, hits give low values 1.01 | locus YDL005C, strain med2, hits give low values 1.02 | locus YDL035C, strain GPR1, hits give low values 0.98 | locus YDL040C, strain nat1, hits give low values 1 | locus YDL074C, strain BRE1, hits give low values 0.912 | locus YDL101C, strain DUN1, hits give low values 1 | locus YDL185W, strain tfp1, hits give low values 0.919 | locus YDL192W, strain arf1, hits give low values 0.948 | locus YDR001C, strain nth1, hits give low values 1 | locus YDR069C, strain doa4, hits give low values 1 | locus YDR101C, strain arx1, hits give low values 0.96 | locus YDR137W, strain rgp1, hits give low values 1.08 | locus YDR150W, strain NUM1, hits give low values 0.991 and 1.01 | locus YDR159W, strain sac3, hits give low values 0.99 | locus YDR162C, strain NBP2, hits give low values 1.02 | locus YDR195W, strain ref2 1.04 | locus YDR297W, strain sur2, hits give low values 1 | locus YDR318W, strain mcm21, hits give low values 0.966 | locus YDR334W, strain swr1, hits give low values 1 | locus YDR335W, strain msn5, hits give low values 1.02 | locus YDR363W, strain ESC2, hits give low values 1.01 | locus YDR388W, hits give low values 0.96 | locus YDR392W, strain spt3, hits give low values 0.892 | locus YDR502C, strain sam2, hits give low values 0.963 | locus YEL003W, strain gim4, hits give low values 1.01 | locus YEL037C, strain rad23, hits give low values 1.01 | locus YEL061C, strain CIN8 (second series), hits give low values 1.01 | locus YEL061C, strain CIN8, hits give low values 0.992 | locus YER002W, strain NOP16, hits give low values 0.985 | locus YER015W, strain faa2, hits give low values 1 | locus YER016W, strain bim1, hits give low values 1.01 | locus YER110C, hits give low values 0.955 | locus YER111C, strain swi4, hits give low values 1.02 | locus YER155C, strain BEM2 (second series), hits give low values 0.97 | locus YER155C, strain BEM2, hits give low values 0.972 | locus YER167W, strain BCK2, hits give low values 0.971 | locus YFR010W, strain ubp6, hits give low values 1.02 | locus YGL078C, strain dbp3, hits give low values 1.01 | locus YGL086W, strain mad1, hits give low values 0.958 | locus YGL167C, strain pmr1, hits give low values 1.02 | locus YGL173C, strain kem1, hits give low values 1.02 | locus YGL227W, strain vid30, hits give low values 1.01 | locus YGL240W, strain doc1, hits give low values 0.994 | locus YGL248W, strain PDE1, hits give low values 1.01 | locus YGL253W, strain hxk2, hits give low values 0.987 | locus YGR078C, strain PAC10, hits give low values 0.997 and 0.992 | locus YGR135W, strain pre9, hits give low values 0.941 | locus YGR252W, strain gcn5, hits give low values 0.935 | locus YHR013C, strain ard1, hits give low values 1.03 | locus YHR027C, strain rpn1, hits give low values 1.01 | locus YHR030C, strain SLT2, hits give low values 0.98 and 0.955 | locus YHR079C, strain IRE1 (second series), hits give low values 0.959 | locus YHR079C, strain IRE1, hits give low values 0.895 | locus YHR094C, strain hxt1, hits give low values 0.965 | locus YHR129C, strain ARP1, hits give low values 0.978 | locus YHR142W, strain chs7, hits give low values 0.985 | locus YHR200W, strain rpn10, hits give low values 0.944 | locus YIL066C, strain RNR3, hits give low values 0.975 | locus YIL073C, strain SPO22, hits give low values 0.96 | locus YIL125W, strain kgd1, hits give low values 0.963 | locus YIR030C, strain dcg1, hits give low values 0.973 | locus YJL092W, strain hpr5, hits give low values 1.01 | locus YJL095W, strain BCK1 (second series), hits give low values 1.01 | locus YJL095W, strain BCK1, hits give low values 1.01 and 0.977 | locus YJL115W, strain asf1, hits give low values 1.02 | locus YJL129C, strain trk1, hits give low values 0.983 | locus YJL134W, strain LCB3, hits give low values 0.97 | locus YJL154C, strain vps35, hits give low values 1.02 | locus YJL164C, strain tpk1, hits give low values 0.986 | locus YJL166W, strain qcr8, hits give low values 1.01 | locus YJL168C, strain set2, hits give low values 0.963 | locus YJL187C, strain SWE1 (second series), hits give low values 0.994 | locus YJR043C, strain POL32, hits give low values 0.961 | locus YJR066W, strain TOR1, hits give low values 0.904
